Our source for the growth values is PubChem BioAssay (NCI).

This is part of a sample that, as a whole, favours compounds with a hit. Of some 83,000 tested, about 20% had one in any assay.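 Treatment: one concentration, 48 hours, 96-well format. Scoring: percent growth, with anything below 10 considered active.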 Unmarked numbers belong to inactive results. Calls of active or inactive are those of the source.

The assay concerns HL-60(TB) leukemia. Description: NCI-60 one-dose screen, 48 h (100 = growth as untreated, 0 = no growth, -100 = all killed). To be noted: 10 µM unless noted.
With `O=C1Nc2cc(-c3ccc(NS(=O)(=O)c4ccccc4)cc3)ccc2/C1=C/c1ccc[nH]1`, the growth was 95.7%.

Take `COc1cc(/C=C2\C(=O)Nc3cc(C)c(O)cc32)cc(OC)c1OC`: the growth is 46.7%.

On to `O=C1NC(=O)/C(=C/c2c(-c3ccccc3)nc3sc(COc4ccccc4)nn23)S1`, for which the growth was 91.1%.

Regarding `Cc1[nH]nc(C(N)=O)c1[N+](=O)[O-]`, the growth is 129%.

`Cc1ccc2nc(SCn3nnc4ccccc4c3=O)[nH]c2c1`: the growth is 80.3%.

In the case of `O=C1CC(c2ccccc2)Cc2nc3ccc(Cl)cc3cc21` (stereo unspecified), the growth is -20.7% (active).

Take `CCN(c1ccc(Cl)cc1)c1nc(-c2ccc([N+](=O)[O-])cc2)cs1`: the growth is 96.1%.

With `COc1cc2c(c(OC)c1O)C(=O)C(OC)C(c1ccc(O)c(O)c1)O2` (stereo unspecified), the growth was -28.6% (active).

In the case of `CN(C)C1=NCCN1`, the growth is 97.9%.

Consider `COc1cc([C@H](C)c2ccc3ccccc3c2)cc(OC)c1OC`, for which the growth is -5.85% (active).

Turning to `OCc1cccc(F)c1`, the growth is 107%.

On to `O=CNc1c(Cl)cc2c(c1Cl)Cc1cc([N+](=O)[O-])ccc1-2`, for which the growth was 17.5%.

In the case of `Cn1cc(-c2nn3cc(-c4ccccc4)nc3s2)c2ccccc21`, the growth is 84.8%.

On to `COc1cccc(-c2nn(-c3ccccc3)cc2-c2ccnc(NCCCO)c2)c1`, for which the growth is -7.94% (active).

Consider `CCOC(=O)CNC1=C(Cl)C(=O)N(Cc2ccc(Cl)cc2)C1=O`, for which the growth was 105%.

Consider `Cc1ccc(/C=C2\CN(C(=O)CCN3CCC(=NO)CC3)C/C(=C\c3ccc(C)cc3)C2=O)cc1`, for which the growth is -11.3% (active).
